Results: PubChem BioAssay (NCATS)
Results filed as inconclusive are left out. Active and inactive are the calls of the source. Calls come from the whole dose curve; as a rule, active = well fitted curve in the direction sought with a large enough effect; inconclusive = small, poorly fitted or top-dose-only effect, or another doubt; inactive = no such curve, though single readings can be large; an effect the other way counts as inactive or inconclusive.

Tests used:
[1] = molecular target: Alpha-galactosidase (Coffea arabica) (UniProt Q42656); experiment: Counterscreen for Glucocerebrosidase Inhibitors: qHTS Assay for Coffee Bean alpha-Galactosidase at pH 4.5 (AID 957); note: series mostly up to about 77 µM
Sequence of Alpha-galactosidase (Coffea arabica) (Q42656 whole entry, looked up): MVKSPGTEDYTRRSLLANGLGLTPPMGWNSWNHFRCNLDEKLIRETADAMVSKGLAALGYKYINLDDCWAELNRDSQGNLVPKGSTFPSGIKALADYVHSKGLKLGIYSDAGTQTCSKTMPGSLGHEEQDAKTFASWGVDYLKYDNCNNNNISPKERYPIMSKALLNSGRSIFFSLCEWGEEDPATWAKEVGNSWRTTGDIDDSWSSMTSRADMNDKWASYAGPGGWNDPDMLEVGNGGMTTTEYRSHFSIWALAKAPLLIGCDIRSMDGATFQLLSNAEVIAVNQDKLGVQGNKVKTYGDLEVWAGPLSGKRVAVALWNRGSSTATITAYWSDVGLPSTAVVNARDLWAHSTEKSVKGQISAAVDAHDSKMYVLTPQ
Outline: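 Fluorogenic qHTS at pH 4.5 (citrate buffer with Tween-20): 2 nM enzyme, 80 uM 4-MU-alpha-galactoside substrate, compound titrated 0.7 nM to 77 uM, 20 min room temperature. Glycine/NaOH stop; 4-MU read Ex 365/Em 440; Hill-equation AC50 against no-enzyme and enzyme controls.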

[2] = MultiTox-Fluor Cytotoxicity Assay - LYMP1-002 - Live Cells (AID 955);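 note: cells exposed to compound for 16 hours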
Outline: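 After 16 h compound exposure at 37 C, live LYMP1-002 lymphoblastoid cells (2500/well) were quantified by cleavage of cell-permeant GF-AFC substrate, read at 405/510 nm after 60 min. Concentration-response fitted with Hill equation for AC50.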

[3] = MultiTox-Fluor Cytotoxicity Assay - LYMP1-002 - Dead Cells (AID 960); note: nearly all actives have a fitted effect of over 60% in size
Outline: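 Dead-cell fluorescence (Ex/Em 485/520) after 16 h compound exposure at 37 C of LYMP1-002 lymphoblastoid cells in complete medium; AC50 by Hill equation, with data scaled between DMSO and 15 uM tetraoctylammonium bromide.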

[4] = MultiTox-Fluor Cytotoxicity Assay - LYMP1-003 - Dead Cells (AID 961); note: nearly all actives have a fitted effect of over 70% in size
Outline: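 LYMP1-003 lymphoblastoid, 2500 cells/well, 5 hr settle then 16 hr cpd at 37 C; MultiTox-Fluor reagent 60 min RT; Ex/Em 485/520 dead-cell signal; norm. DMSO = 0%, 15 uM tetraoctylammonium bromide = 100%; Hill AC50.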

[5] = MultiTox-Fluor Cytotoxicity Assay - LYMP1-003 - Live Cells (AID 962);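 note: cells exposed to compound for 16 hours at 37 °C; cytotoxic hits lower the live-cell protease signal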
Outline: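 Live-cell protease activity (GF-AFC substrate, 405/510 nm, 60 min at room temperature) after 16 h, 37 C compound exposure of human lymphoblastoid LYMP1-003 cells; concentration-response fitted to the Hill equation for AC50.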

[6] = Cell Viability - LYMP1-003 - Assay at 24 hr (AID 963)
Outline: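 Concentration-response qHTS: ATP loss measured by CellTiter-Glo luminescence after 24 h compound exposure at 37 C. Cells were LYMP1-003 human lymphoblastoid, 2500 per well. AC50 derived via standard Hill equation modeling.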

[7] = Cell Viability - LYMP1-003 - Assay at 40 hr (AID 964); note: series mostly up to about 92 µM; nearly all actives have a fitted effect of over 60% in size
Outline: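 Viability is taken as cellular ATP, read by CellTiter-Glo luminescence after 40 h of compound exposure at 37 C. Cells: human lymphoblastoid line LYMP1-003 at 2500/well; AC50 values derived by Hill-equation fitting of concentration-response data.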

[8] = Cell Viability - LYMP2-003 (AID 965);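 note: cells exposed to compounds for 24 h before reading; nearly all actives have a fitted effect of over 50% in size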
Outline: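 Seed 2500 lymphoblastoid cells/well; incubate 5 hr, 37 C; add compounds; incubate 24 hr, 37 C; add CellTiter-Glo, 30 min RT; read luminescence. AC50 from Hill fit.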

[9] = Cell Viability - LYMP2-004 (AID 966); note: nearly all actives have a fitted effect of over 65% in size
Outline: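 AC50 values come from Hill modelling of concentration-dependent loss of intracellular ATP, measured by CellTiter-Glo luminescence. Human LYMP2-004 lymphoblastoid cells (2500/well) were exposed to compound for 24 h at 37 C.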

[10] = Cell Viability - LYMP2-005 (AID 967); note: series mostly up to about 92 µM
Outline: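 Acute cytotoxicity is scored as a concentration-dependent drop in intracellular ATP in human lymphoblastoid LYMP2-005 cells after 24 h compound treatment. ATP is quantified by luciferase luminescence, and AC50 is derived by Hill-equation modelling.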

[11] = Cell Viability - LYMP2-009 (AID 968); note: series mostly up to about 92 µM; nearly all actives have a fitted effect of over 55% in size
[12] = Cell Viability - LYMP2-011 (AID 969); note: nearly all actives have a fitted effect of over 60% in size
Outline: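 Cytotoxicity qHTS with ATP content as read-out: lymphoblastoid cells (2500/well) exposed to compound for 24 h at 37 C, then luciferase luminescence measured. Concentration-response data fitted with the standard Hill equation to give AC50.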

[13] = Cell Viability - LYMP2-013 (AID 970); note: series mostly up to about 92 µM; nearly all actives have a fitted effect of over 55% in size
Outline: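 qHTS cytotoxicity: ATP-dependent luminescence (CellTiter-Glo, 30 min room temperature) read after 24 h compound exposure at 37 C of 2500 LYMP2-013 lymphoblastoid cells per well. Concentration-response fitted with Hill equation to give AC50.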

[14] = Cell Viability - LYMP2-015 (AID 971); note: nearly all actives have a fitted effect of over 55% in size
Outline: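 Cytotoxicity readout: decrease in intracellular ATP (CellTiter-Glo luminescence) in 2500 LYMP2-015 lymphoblastoid cells/well after 24 h compound exposure at 37 C. Concentration-response data fitted with the standard Hill equation to give AC50.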

[15] = Cell Viability - LYMP2-017 (AID 972); note: series mostly up to about 92 µM; nearly all actives have a fitted effect of over 55% in size
Outline: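 CellTiter-Glo luminescence (cellular ATP, 30 min RT) measured cytotoxicity after 24 hr compound treatment at 37 C. Cells were a human lymphoblastoid line, LYMP2-017, plated at 2500/well and incubated 5 hr first; concentration-response fitted with Hill equation for AC50.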

[16] = Cell Viability - LYMP2-019 (AID 973); note: nearly all actives have a fitted effect of over 55% in size
Outline: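 AC50 values come from Hill-equation fits of luminescent intracellular ATP (CellTiter-Glo, 30 min, room temperature) following 24 h compound exposure at 37 C. Cells: LYMP2-019 lymphoblastoid line, 2500 per well, in complete culture medium.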

[17] = Cell Viability - LYMP2-021 (AID 974); note: nearly all actives have a fitted effect of over 55% in size
Outline: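 AC50 values come from Hill-equation fits to CellTiter-Glo luminescence (ATP content), read after 24 hour compound exposure at 37 C of 2500 LYMP2-021 lymphoblastoid cells/well; tetraoctylammonium bromide as positive control.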

[18] = Cell Viability - LYMP2-023 (AID 975)
Outline: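 Intracellular ATP, read by CellTiter-Glo luminescence, reports viability after 24 hr compound exposure at 37 C. 2500 lymphoblastoid cells/well (LYMP2-023) seeded 5 hr beforehand; Hill fits give AC50; positive control tetraoctylammonium bromide.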

[19] = Cell Viability - LYMP2-025 (AID 976); note: series mostly up to about 92 µM
Outline: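 Cytotoxicity read as loss of intracellular ATP (luciferase luminescence) after 24 h compound treatment at 37 C. Uses LYMP2-025 lymphoblastoid cells in 1536-well format; Hill-equation modelling gives AC50; tetraoctylammonium bromide as positive control.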

[20] = Cell Viability - LYMP2-002 (AID 977); note: series mostly up to about 92 µM
Outline: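 Human lymphoblastoid cells, 2500/well, complete medium; 5 h 37 C settle; compound 24 h 37 C; CellTiter-Glo, 30 min RT; luminescence. Decrease in ATP = cytotoxicity; AC50 via Hill equation.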

Measured: Potency

CC(C)C(=O)c1c(C(C)C)nn2ccccc12
inactive: [1]

C[C@]1(O)CC[C@H]2[C@@H]3CCC4=CC(=O)CC[C@]4(C)[C@@]3(F)[C@@H](O)C[C@@]21C
not listed: [1]
inactive: all other assays above

Oc1ccc(Cl)cc1
not listed: [1] | [9] | [10]
inactive: all other assays above

CCOC(=O)CC(SP(=S)(OC)OC)C(=O)OCC (stereo not drawn)
not listed: [1] | [3] | [10]
inactive: all other assays above

COP(=S)(OC)Oc1ccc(SC)c(C)c1
not listed: [1]
inactive: all other assays above

Cc1ccc(Cl)c(Nc2ccccc2C(=O)O)c1Cl
inactive: [1]

CN1C[C@H](C(=O)N[C@]2(C)O[C@@]3(O)[C@@H]4CCCN4C(=O)[C@H](Cc4ccccc4)N3C2=O)C=C2c3cccc4[nH]cc(c34)C[C@H]21
not listed: [1] | [3] | [10] | [14] | [16]
inactive: all other assays above

COc1cc(OC)c(OC)cc1C=O
not listed: [1]
inactive: all other assays above

NCCc1ccc(O)cc1
inactive: all assays above
